Among all 2,300 compounds or so, about 330 (14%) showed activity.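 Rule for the calls: active = median modified Z-score above 1.96; inactive = 1.96 or below.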 Not all results are given here.
Tested on: HepG2 Srxn1-GFP reporter cells (+30 nM CDDO-Me)
Test: Srxn1-GFP intensity median modified Z-score relative to plate median; higher = stronger NRF2 / oxidative stress reporter activation, active = hit call of the paper
Conditions: 10 µM; exposure time: 24h
How it was run: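 HepG2 Srxn1-GFP BAC reporter cells were seeded at 20,000 per well in 96-well plates and co-exposed for 24 h to compound at 10 μM and an NRF2 activator at 30 nM, with DMSO at ≤0.1%, in three replicate plates. Cells were fixed with formaldehyde, stained with Hoechst and imaged by confocal microscopy, and cytoplasmic GFP was measured per cell, with images holding under 100 cells discarded. The reported value is the median over replicates of each plate's modified Z-score of GFP intensity. For this score, scaling used 1.4826 × median absolute deviation.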

Compound	Srxn1-GFP intensity median modified Z-score
CC(CCC(=O)O)C1CC[C@H]2C3[C@H](O)C[C@@H]4C[C@H](O)CCC4(C)[C@H]3C[C@H](O)C12C (stereo partly specified) [euspeclibcmpd1325]	-0.323 (inactive)
Cc1cc(CC(C)CC(C)(C)C)n(O)c(=O)c1 (stereo unspecified) [euspeclibcmpd627]	0.455 (inactive)
CC(=O)N1CCc2cc(C(=O)C(C)Sc3nnc4c(Cl)cc(Cl)cn34)ccc21 (stereo unspecified)	1.9 (inactive)
COc1ccc(-c2coc3c4c(c(CC=C(C)C)c(O)c3c2=O)OC(C)(C)C=C4)cc1OC [euspeclibcmpd2204]	-0.479 (inactive)
CC(=O)Oc1ccccc1C(=O)Oc1ccccc1C(=O)O [euspeclibcmpd1749]	-0.327 (inactive)
CC1CC[C@@]23CC[C@]4(C)[C@@](CCC5[C@@]6(C)CCC(=O)C(C)(C)C6CC[C@]54C)(OC2=O)C3C1C (stereo partly specified) [euspeclibcmpd1366]	-0.221 (inactive)
N=c1[nH]c(=N)c2nc(-c3ccccc3)c(=N)[nH]c2[nH]1 [euspeclibcmpd304]	-0.346 (inactive)
CCOc1cccc(C(=O)c2ccc(O)c(O)c2O)c1 [euspeclibcmpd1514]	-0.219 (inactive)
COc1ccc2c(c1OC)C(=O)O[C@H]2[C@H]1c2c(cc3c(c2OC)OCO3)CCN1C [euspeclibcmpd216]	0.635 (inactive)
O=C(/C=C/c1ccccc1)c1ccc(O)cc1	4.36 (active)
CCC(=O)OCC(=O)C1(OC(=O)CC)C(C)CC2C3C(Cl)C=C4CC(=O)C=CC4(C)C3C(O)CC21C (stereo unspecified) [euspeclibcmpd1830]	-0.727 (inactive)
CSc1ccc2c(c1)C(N1CCN(C)CC1)Cc1ccccc1S2 (stereo unspecified) [euspeclibcmpd1144]	28.4 (active)
Cc1cc(=NC(=O)C2C(=O)c3ccccc3S(=O)(=O)N2C)[nH]o1 (stereo unspecified) [euspeclibcmpd552]	-0.344 (inactive)
C[C@H](CCC(=O)O)[C@H]1CCC2C3C(=O)CC4CC(=O)CC[C@]4(C)C3CC(=O)[C@@]21C (stereo partly specified) [euspeclibcmpd2057]	-0.197 (inactive)
CCC(C)n1ncn(-c2ccc(N3CCN(c4ccc(OC[C@H]5CO[C@](Cn6cncn6)(c6ccc(Cl)cc6Cl)O5)cc4)CC3)cc2)c1=O (stereo partly specified) [euspeclibcmpd951]	2.71 (active)
CN1CCC[C@@H]1Cc1c[nH]c2ccc(CCS(=O)(=O)c3ccccc3)cc12 [euspeclibcmpd938]	-0.193 (inactive)
CC(O)CNS(=O)(=O)CC1CN(C(=O)C2CC2C)CCO1 (stereo unspecified)	1.25 (inactive)
c1ccc(-c2ccc(C(c3ccccc3)n3ccnc3)cc2)cc1 (stereo not drawn) [euspeclibcmpd741]	3.36 (active)
Cc1ccc2c(Cl)cc(Cl)c(O)c2n1 [euspeclibcmpd1014]	-0.191 (inactive)
C[C@]12CCC3c4ccc(OS(=O)(=O)O)cc4CCC3C1CC[C@H]2O (stereo partly specified) [euspeclibcmpd2359]	0.435 (inactive)
CC(OC(=O)c1cc(Cl)ccc1O)C(=O)Nc1ccc([N+](=O)[O-])cc1Cl (stereo unspecified)	1.24 (inactive)
C=C1CC2C3=CC(C)=C4CC(=O)CC[C@]4(C)C3CC[C@]2(C)[C@@]1(OC(C)=O)C(C)=O (stereo partly drawn) [euspeclibcmpd860]	1.04 (inactive)

Compound	Srxn1-GFP intensity median modified Z-score
CN(C)c1ccc2nc3ccc(N(C)C)cc3[s+]c2c1 [euspeclibcmpd789]	9.06 (active)
CC(=O)O[C@@H]1CC2C(C)(C)C(=O)C=C[C@]2(C)C2CC[C@@]3(C)[C@H](c4ccoc4)OC(=O)C4O[C@]43[C@@]21C (stereo partly specified) [euspeclibcmpd1359]	23.9 (active)
C#C[C@]1(O)CCC2C3CCc4cc(OC5CCCC5)ccc4C3CC[C@@]21C (stereo partly specified) [euspeclibcmpd466]	0.485 (inactive)
COC(=O)N=c1[nH]c2ccc(C(=O)c3ccc(F)cc3)cc2[nH]1 [euspeclibcmpd2318]	8.09 (active)
CC(=O)[C@@]1(O)CCC2C3=CC(Cl)=C4CC(=O)C5CC5[C@]4(C)C3CC[C@@]21C (stereo partly specified) [euspeclibcmpd1156]	-0.345 (inactive)
O=C(O)Cc1ccccc1Nc1c(Cl)cccc1Cl [euspeclibcmpd2396]	0.438 (inactive)
CC1OC(O[C@H]2/C=C/C=C/C=C/C=C/C=C/C=C/C=C/[C@H](C)[C@@H](O)[C@@H](C)[C@H](C)OC(=O)CC(O)CC(O)CCC(O)C(O)CC(O)C[C@]3(O)C[C@H](O)C(C(=O)O)C(C2)O3)C(O)[C@H](N)C1O (stereo partly specified) [euspeclibcmpd24]	1.97 (active)
CCS(=O)(=O)CCn1c([N+](=O)[O-])cnc1C [euspeclibcmpd439]	0.00367 (inactive)
COc1ccc2oc(-c3ccccc3)c(OC)c(=O)c2c1 [euspeclibcmpd1782]	1.28 (inactive)
O=C(O[C@@H]1Cc2c(O)cc(O)cc2O[C@@H]1c1cc(O)c(O)c(O)c1-c1c([C@H]2Oc3cc(O)cc(O)c3C[C@H]2OC(=O)c2cc(O)c(O)c(O)c2)cc(O)c(O)c1O)c1cc(O)c(O)c(O)c1 [euspeclibcmpd2312]	-0.214 (inactive)
CCOC(=O)C(CCc1ccccc1)NC(C)C(=O)N1CCCC1C(=O)O (stereo not drawn) [euspeclibcmpd421]	0.166 (inactive)
N#C/C(=C\c1ccc(SC(F)(F)F)cc1)c1nnc2n1CCCCC2	2.21 (active)
CC(C)(O)CC[C@@H](O)[C@](C)(O)[C@@H]1CC[C@@]2(O)C3=C(CC[C@]12C)[C@@]1(C)C[C@H](O)[C@H](O)CC1C(=O)C3 (stereo partly specified) [euspeclibcmpd1686]	0.91 (inactive)
Cc1[nH]oc(=NS(=O)(=O)c2ccc(N)cc2)c1C [euspeclibcmpd283]	-0.063 (inactive)
CCC(=O)OCC(=O)[C@@]1(OC(=O)CC)[C@@H](C)CC2C3CC=C4CC(=O)C=C[C@]4(C)C3(F)[C@@H](O)C[C@@]21C (stereo partly specified) [euspeclibcmpd541]	-0.359 (inactive)
N=c1[nH]c(=O)[nH]cc1F [euspeclibcmpd698]	1.2 (inactive)
CC(C)NS(=O)(=O)C1CCN(C(=O)CCS(=O)(=O)C2CCCC2)C1 (stereo unspecified)	1.14 (inactive)
N#CCOC(=O)c1cc(-c2ccccc2)nc2ccccc12	1.25 (inactive)
Cc1nc2n(c(=O)c1CCN1CCC(c3noc4cc(F)ccc34)CC1)CCCC2 [euspeclibcmpd909]	0.484 (inactive)
CC(C)=CCC/C(C)=C/CO [euspeclibcmpd1453]	2.94 (active)
CC1=C(/C=C/C(C)=C/C=C/C(C)=C/C=C/C=C(C)/C=C/C=C(C)/C=C/C2=C(C)C(=O)CCC2(C)C)C(C)(C)CCC1=O [euspeclibcmpd1669]	-0.405 (inactive)
O=c1c(O)cccc2cc(O)c(O)c(O)c12 [euspeclibcmpd1723]	-0.877 (inactive)

Compound	Srxn1-GFP intensity median modified Z-score
COc1cc(C(=O)NCc2ccc(OCCN(C)C)cc2)cc(OC)c1OC [euspeclibcmpd309]	0.482 (inactive)
COc1cc(OC)c2c(OC)c(-c3ccc4c(c3)OCO4)c(=O)oc2c1 [euspeclibcmpd2227]	2.22 (active)
O=c1c2ccccc2[nH]c2ccccc12	0.588 (inactive)
OC[C@H]1O[C@H](Oc2cc(O)cc(C=Cc3ccc(O)cc3)c2)[C@H](O)[C@@H](O)[C@@H]1O [euspeclibcmpd1401]	-0.514 (inactive)
CCc1nn(CCCN2CCN(c3cccc(Cl)c3)CC2)c(=O)n1CCOc1ccccc1 [euspeclibcmpd461]	8.98 (active)
CC1C2C(CC3C4CC[C@H]5C[C@@H](O)CC[C@]5(C)C4CC(=O)[C@@]32C)O[C@]12CC[C@@H](C)CO2 (stereo partly drawn) [euspeclibcmpd1427]	-0.425 (inactive)
NS(=O)(=O)N1CCN(C(=O)OCC(F)(F)F)CC1	0.381 (inactive)
CON=C(C(=O)NC1C(=O)N2C(C(=O)O)=C(CSC(=O)c3ccco3)CSC12)c1csc(=N)[nH]1 (stereo unspecified) [euspeclibcmpd692]	-0.296 (inactive)
CC(C)(Sc1cc(C(C)(C)C)c(O)c(C(C)(C)C)c1)Sc1cc(C(C)(C)C)c(O)c(C(C)(C)C)c1 [euspeclibcmpd377]	-0.0593 (inactive)
NC(=O)Nc1[nH]c(=O)[nH]c1O [euspeclibcmpd347]	-0.31 (inactive)
COC(=O)NN=Cc1c[n+]([O-])c2ccccc2[n+]1[O-] [euspeclibcmpd737]	0.066 (inactive)
Cc1ccc(-c2nc(CSc3nc(C)c(C)n3CC3CCCO3)co2)c(C)c1 (stereo unspecified)	1.14 (inactive)
CC(=O)NCCc1ccc(O)c(C2C(=O)C(=O)c3c(c(O)c4c(C(=O)O)c(C(=O)O)c(O)cc4c3O)C2=O)c1 (stereo unspecified) [euspeclibcmpd1580]	-0.208 (inactive)
O=C(/C=C/c1ccccc1)c1ccc(O)cc1 [euspeclibcmpd1718]	12.6 (active)
Cc1ccc(-c2cc(C(F)(F)F)nn2-c2ccc(S(N)(=O)=O)cc2)cc1 [euspeclibcmpd595]	2.01 (active)
C#CCCCCCCCCCCCC(O)CC(O)CO (stereo unspecified) [euspeclibcmpd1458]	4.24 (active)
NCCC(=O)C(O)N[C@@H]1C[C@H](N)[C@@H](O[C@H]2O[C@H](CN)[C@@H](O)[C@H](O)[C@H]2O)[C@H](O)[C@H]1O[C@H]1O[C@H](CO)[C@@H](O)[C@H](N)C1O (stereo partly specified) [euspeclibcmpd967]	-0.34 (inactive)
CC1(C)O[C@@H]2CC3C4CC=C5CC(=O)C=C[C@]5(C)[C@@]4(F)[C@@H](O)C[C@]3(C)[C@]2(C(=O)CO)O1 (stereo partly specified) [euspeclibcmpd303]	-0.909 (inactive)
Cc1c(C(=O)O)c(O)cc2c(O)c3c(O)c(O)c(C4O[C@H](CO)[C@@H](O)[C@H](O)C4=O)c(O)c3c(O)c12 (stereo partly drawn) [euspeclibcmpd1436]	-0.693 (inactive)
Cc1csc(/C(C#N)=C\C=C\c2ccccc2[N+](=O)[O-])n1	35.4 (active)
CCCCC1=NC2(CCCC2)C(=O)N1Cc1ccc(-c2ccccc2-c2nn[nH]n2)cc1 [euspeclibcmpd676]	-0.243 (inactive)
NC(=O)NC(CCC(=O)O)C(=O)O (stereo unspecified) [euspeclibcmpd1209]	0.184 (inactive)

Source: the supplement of paper PMC10498489
